Assay results taken from ChEMBL document CHEMBL1961873, “Compounds: GSK PKIS; Assays: Nanosyn kinase panel” (2012).

Key:
[1] = molecular target: Homeodomain-interacting protein kinase 1 (Homo sapiens) (UniProt Q86Z02); conditions: at 0.1 µM
[2] = molecular target: Homeodomain-interacting protein kinase 1 (Homo sapiens) (UniProt Q86Z02); conditions: at 1 µM
[3] = molecular target: T1, Homeodomain-interacting protein kinase 4 (Homo sapiens) (UniProt Q8NE63); conditions: at 0.1 µM
T1 sequence (whole entry): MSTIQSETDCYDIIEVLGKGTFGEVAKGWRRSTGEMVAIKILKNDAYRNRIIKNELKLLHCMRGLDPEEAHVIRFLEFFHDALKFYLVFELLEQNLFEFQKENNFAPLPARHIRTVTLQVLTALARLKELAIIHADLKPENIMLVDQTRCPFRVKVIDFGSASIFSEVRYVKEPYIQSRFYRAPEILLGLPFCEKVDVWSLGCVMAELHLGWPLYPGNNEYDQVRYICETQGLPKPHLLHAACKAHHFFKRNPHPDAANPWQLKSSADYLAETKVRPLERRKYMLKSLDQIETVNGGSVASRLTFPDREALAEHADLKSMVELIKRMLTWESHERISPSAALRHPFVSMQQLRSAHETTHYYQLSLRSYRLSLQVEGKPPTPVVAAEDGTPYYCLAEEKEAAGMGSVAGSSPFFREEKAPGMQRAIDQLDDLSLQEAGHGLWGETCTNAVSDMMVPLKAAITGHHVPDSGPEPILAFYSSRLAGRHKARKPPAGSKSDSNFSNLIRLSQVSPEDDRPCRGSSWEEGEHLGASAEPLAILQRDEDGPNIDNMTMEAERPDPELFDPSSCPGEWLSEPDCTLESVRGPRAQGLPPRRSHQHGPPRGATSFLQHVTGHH

[4] = molecular target: T1, Homeodomain-interacting protein kinase 4 (Homo sapiens); conditions: at 1 µM
[5] = molecular target: Mitogen-activated protein kinase 9 (Homo sapiens) (UniProt P45984); conditions: at 0.1 µM
[6] = molecular target: Mitogen-activated protein kinase 9 (Homo sapiens) (UniProt P45984); conditions: at 1 µM
[7] = molecular target: Mitogen-activated protein kinase 1 (Homo sapiens) (UniProt P28482); conditions: at 0.1 µM
[8] = molecular target: Mitogen-activated protein kinase 1 (Homo sapiens) (UniProt P28482); conditions: at 1 µM
[9] = molecular target: Mitogen-activated protein kinase 3 (Homo sapiens) (UniProt P27361); conditions: at 0.1 µM;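 further: each value is a mean inhibition figure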
[10] = molecular target: Glycogen synthase kinase-3 beta (Homo sapiens) (UniProt P49841); conditions: at 1 µM;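 further: reported values are mean percent inhibition of GSK3B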
Sequence of Glycogen synthase kinase-3 beta (Homo sapiens) (P49841 whole entry, looked up): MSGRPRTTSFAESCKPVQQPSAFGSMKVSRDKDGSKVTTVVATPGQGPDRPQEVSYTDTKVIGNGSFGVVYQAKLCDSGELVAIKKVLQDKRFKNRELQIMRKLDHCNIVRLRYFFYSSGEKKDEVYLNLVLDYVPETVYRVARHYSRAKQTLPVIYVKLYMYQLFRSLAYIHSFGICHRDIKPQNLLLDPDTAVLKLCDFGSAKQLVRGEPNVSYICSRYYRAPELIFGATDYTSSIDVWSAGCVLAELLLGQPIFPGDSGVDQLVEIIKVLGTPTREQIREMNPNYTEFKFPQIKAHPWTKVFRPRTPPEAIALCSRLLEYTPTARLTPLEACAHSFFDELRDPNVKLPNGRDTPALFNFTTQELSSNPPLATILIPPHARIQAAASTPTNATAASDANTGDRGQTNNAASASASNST

Sequence of Mitogen-activated protein kinase 9 (Homo sapiens) (P45984 whole entry, looked up): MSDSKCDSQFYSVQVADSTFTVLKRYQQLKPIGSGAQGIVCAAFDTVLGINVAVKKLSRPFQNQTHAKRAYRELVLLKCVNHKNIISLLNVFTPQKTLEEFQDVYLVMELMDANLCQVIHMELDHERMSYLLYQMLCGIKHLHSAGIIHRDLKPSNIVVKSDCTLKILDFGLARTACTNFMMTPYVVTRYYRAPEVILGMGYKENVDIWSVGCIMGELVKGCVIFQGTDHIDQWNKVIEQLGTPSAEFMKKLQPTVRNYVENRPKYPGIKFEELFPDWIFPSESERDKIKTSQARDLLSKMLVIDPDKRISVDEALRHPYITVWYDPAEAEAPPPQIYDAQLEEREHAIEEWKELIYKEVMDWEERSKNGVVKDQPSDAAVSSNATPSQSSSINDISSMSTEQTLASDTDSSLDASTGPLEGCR
Sequence of Mitogen-activated protein kinase 3 (Homo sapiens) (P27361 whole entry): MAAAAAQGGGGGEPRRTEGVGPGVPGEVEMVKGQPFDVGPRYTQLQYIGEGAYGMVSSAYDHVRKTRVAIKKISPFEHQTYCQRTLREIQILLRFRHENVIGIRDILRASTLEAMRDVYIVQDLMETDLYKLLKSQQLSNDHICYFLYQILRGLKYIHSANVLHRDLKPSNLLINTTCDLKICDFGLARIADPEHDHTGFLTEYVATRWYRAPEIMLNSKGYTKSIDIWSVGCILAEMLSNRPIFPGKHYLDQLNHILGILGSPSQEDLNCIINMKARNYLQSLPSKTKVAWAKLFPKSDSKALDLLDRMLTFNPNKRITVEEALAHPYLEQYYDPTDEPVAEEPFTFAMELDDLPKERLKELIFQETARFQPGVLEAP
Sequence of Mitogen-activated protein kinase 1 (Homo sapiens) (P28482 whole entry): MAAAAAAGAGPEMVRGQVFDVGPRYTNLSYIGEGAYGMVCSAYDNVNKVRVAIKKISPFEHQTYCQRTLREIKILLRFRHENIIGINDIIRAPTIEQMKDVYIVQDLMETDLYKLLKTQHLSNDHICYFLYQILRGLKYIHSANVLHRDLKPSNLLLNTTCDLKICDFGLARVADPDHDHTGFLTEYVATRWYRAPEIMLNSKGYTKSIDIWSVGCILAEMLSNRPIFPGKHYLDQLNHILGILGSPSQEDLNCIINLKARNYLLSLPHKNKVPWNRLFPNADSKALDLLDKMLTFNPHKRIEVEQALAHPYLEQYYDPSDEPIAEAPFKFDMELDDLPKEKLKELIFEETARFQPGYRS
Sequence of Homeodomain-interacting protein kinase 1 (Homo sapiens) (Q86Z02 whole entry, looked up): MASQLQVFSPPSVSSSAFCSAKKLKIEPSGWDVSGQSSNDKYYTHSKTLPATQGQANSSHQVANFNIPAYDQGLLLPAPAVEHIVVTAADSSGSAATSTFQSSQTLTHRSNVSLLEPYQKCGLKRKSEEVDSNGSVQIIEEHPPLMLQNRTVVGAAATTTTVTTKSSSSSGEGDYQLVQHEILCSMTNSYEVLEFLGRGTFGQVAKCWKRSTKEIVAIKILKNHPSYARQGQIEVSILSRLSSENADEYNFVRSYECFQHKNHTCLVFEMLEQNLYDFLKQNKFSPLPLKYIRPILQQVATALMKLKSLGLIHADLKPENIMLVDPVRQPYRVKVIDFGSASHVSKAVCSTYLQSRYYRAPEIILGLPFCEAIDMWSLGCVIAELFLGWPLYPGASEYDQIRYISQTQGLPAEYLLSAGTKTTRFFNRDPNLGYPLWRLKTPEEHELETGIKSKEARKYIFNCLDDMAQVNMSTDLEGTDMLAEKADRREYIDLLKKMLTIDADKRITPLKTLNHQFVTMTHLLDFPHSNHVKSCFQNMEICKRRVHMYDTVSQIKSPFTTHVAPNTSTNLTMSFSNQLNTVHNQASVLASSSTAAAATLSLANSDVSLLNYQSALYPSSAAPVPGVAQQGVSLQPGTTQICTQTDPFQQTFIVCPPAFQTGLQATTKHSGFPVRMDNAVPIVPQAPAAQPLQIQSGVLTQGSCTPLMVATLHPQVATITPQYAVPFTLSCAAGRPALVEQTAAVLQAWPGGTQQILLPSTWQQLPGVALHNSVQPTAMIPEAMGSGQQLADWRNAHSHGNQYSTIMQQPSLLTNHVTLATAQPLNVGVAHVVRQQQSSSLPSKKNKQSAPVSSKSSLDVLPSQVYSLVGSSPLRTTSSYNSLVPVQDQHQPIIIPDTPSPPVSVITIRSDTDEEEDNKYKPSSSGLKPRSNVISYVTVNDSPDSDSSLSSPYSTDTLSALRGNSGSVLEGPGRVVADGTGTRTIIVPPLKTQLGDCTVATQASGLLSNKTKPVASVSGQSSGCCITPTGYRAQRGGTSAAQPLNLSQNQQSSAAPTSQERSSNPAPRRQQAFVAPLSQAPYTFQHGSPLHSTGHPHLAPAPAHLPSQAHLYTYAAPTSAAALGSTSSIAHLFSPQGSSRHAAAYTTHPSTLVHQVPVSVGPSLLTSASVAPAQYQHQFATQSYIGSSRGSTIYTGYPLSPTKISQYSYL

Row | Compound | inhibition [1] [%] | inhibition [2] [%] | inhibition [3] [%] | inhibition [4] [%] | inhibition [5] [%] | inhibition [6] [%] | inhibition [7] [%] | inhibition [8] [%] | inhibition [9] [%] | inhibition [10] [%]
1 | O=C(Nc1n[nH]c2nc(-c3ccco3)c(Br)cc12)C1CC1 | -1.07 | 3.67 | 0.54 | 2.1 | 2.66 | 3.7 | -0.07 | 5.13 | 5.33 | –
2 | O=C1NC(=O)C(c2ccc(Cl)cc2)=C1Nc1ccc(Cl)c(C(=O)O)c1 | 2.13 | 4.29 | 1.76 | 1.98 | 0.98 | 5.72 | – | -5.59 | -1.99 | –
3 | COc1cc2ncn(-c3cc(OCc4ccccc4C(F)(F)F)c(C(N)=O)s3)c2cc1OC | -1.28 | 4.22 | 10.1 | 40.6 | 1.63 | 2.16 | 4.18 | 6.38 | 5.3 | 7.21
4 | COc1ccccc1Nc1ncc(-c2ccccc2)o1 | -3.68 | 0.57 | -0.52 | 0.15 | 4.12 | 3.07 | 5.93 | 6.15 | 4.06 | 2.74
5 | NCc1ccc(-c2nc(-c3ccc(Cl)c(O)c3)c(-c3ccncc3)[nH]2)cc1 | 0.11 | 5.53 | 0.99 | 8.45 | 4.51 | 15.8 | -0.32 | 0.67 | 0.94 | 65.4
6 | NC(=O)c1cccc(Nc2nccc(Nc3cccc4[nH]ncc34)n2)c1 | 1.13 | 7.88 | 3.21 | 21.2 | -6.25 | 4.55 | -3.75 | -0.34 | -3.05 | 35
7 | CS(=O)(=O)CCNCc1nc(-c2ccc3ncnc(Nc4ccc(F)c(Cl)c4)c3c2)cs1 | 1.07 | 5.32 | 3.32 | 18.8 | 1.61 | 4.55 | 4.72 | 5.04 | 1.63 | 1.99
8 | O=C1NC(=O)C(c2ccccc2Cl)=C1Nc1cccc(O)c1 | 1.81 | 7.57 | 0.96 | 3.38 | 2.21 | 2.41 | 2.64 | 2.43 | 2.98 | –
9 | Nc1nc(-c2ccc3c(c2)C(=Cc2cc(Br)c(O)c(Br)c2)C(=O)N3)cs1 | -1.1 | 4.76 | 0.92 | 11.3 | -3.8 | -4.58 | -2.57 | -2.89 | -0.09 | 4.42
10 | CCCN1CCC(Oc2cc(Nc3nc(Nc4cccc(F)c4C(N)=O)c4cc[nH]c4n3)c(OC)cc2Cl)CC1 | 2.76 | 18.8 | 3.27 | 24.8 | 1.29 | 2.98 | 0.93 | 17.9 | 0.36 | 9.38
11 | COc1ccc(-c2coc3ncnc(N)c23)cc1 | -1.54 | 0.23 | -1.26 | 0.51 | 4.38 | 5.45 | 4.53 | 6.4 | 5.16 | 2.62
12 | Cc1cccc(-c2n[nH]cc2-c2ccc3ncccc3n2)n1 | -0.8 | 6.4 | -0.32 | 0.37 | 1.26 | -0.31 | 0.39 | 1.2 | 3.13 | 0.05
13 | CCn1c(-c2nonc2N)nc2ccncc21 | -3.19 | 0.47 | -0.89 | -0.65 | 3.39 | 2.53 | 13.4 | 1.62 | 2.94 | 5.32
14 | CS(=O)(=O)Nc1ccc(N/C=C2\C(=O)Nc3ccccc32)cc1 | -1.53 | 3.36 | 0.6 | 4.82 | 0.25 | 5.63 | -4.34 | -2.51 | -0.36 | 17.2
15 | CNC(=O)c1cncc(/C=C/c2c(Cl)cccc2Cl)c1 | -2.63 | 4.11 | 1.25 | 7.87 | 4.08 | 10.1 | 5 | 4.6 | 5.34 | 1.92
16 | CC(C)=Cc1cccc2c1/C(=N/Nc1ccc(S(N)(=O)=O)cc1)C(=O)N2 | 2.49 | 10.8 | 1.38 | 6.2 | -0.73 | 6.66 | -0.23 | 0.78 | 0.6 | 44
17 | CCn1c(-c2nonc2N)nc2c(C#CC(C)(C)O)nc(CN3CCCC3)cc21 | -1.35 | 2.58 | -1.44 | 0.75 | 0.67 | -2.07 | -1.09 | 0.12 | 0.51 | 18.9
18 | Cc1nnc(-c2ccc(C)c(-c3ccc(C(=O)Nc4cccc(C#N)c4)cc3)c2)o1 | -1.32 | -2.46 | 0.46 | 0.28 | 4 | 2.96 | 0.61 | 2.56 | 3.17 | 3.29
19 | CS(=O)(=O)CCNCc1ccc(-c2ccc3ncnc(Nc4ccc(OCc5ccccc5)c(Cl)c4)c3c2)o1 | -2.41 | 2.91 | 4.33 | 7.49 | -0.54 | 1.16 | 2.06 | 1.18 | 1.84 | 3.95
20 | COC(=O)Nc1nc2cc(Oc3cccc(NC(=O)Nc4cc(C(F)(F)F)ccc4F)c3)ccc2[nH]1 | -3.75 | -1.32 | -1.03 | 11.4 | 2.79 | 1.58 | -0.65 | 0.3 | -0.17 | 6.36
21 | NC(=O)c1ccc(-c2nc(-c3ccccn3)c(-c3ccc4c(c3)OCO4)[nH]2)cc1 | -0.15 | 2.8 | 1.68 | 1.67 | 1.97 | 5.34 | 2.52 | 1.22 | 1.34 | 6.9
22 | NS(=O)(=O)c1cccc(-c2ccc3c(NC(=O)C4CC4)n[nH]c3c2)c1 | -0.23 | 0.61 | 0.1 | 1.04 | -7.07 | -5.26 | -2.53 | -5.17 | 0.73 | –
23 | CCn1c(-c2nonc2N)nc2c(N3CCCC3)nccc21 | -0.15 | 6.29 | -0.26 | 2.71 | -4.08 | -4.92 | -2.76 | -3.21 | 0.68 | 3.59
24 | Cc1ccc(NC(=O)c2ccnc(N3CCCC3)c2)cc1-c1ccc(C(=O)NCC2CC2)cc1 | -4.3 | -2.16 | -1.31 | 2.09 | 2.66 | 6.82 | 4.25 | 6.09 | 2.96 | 3.68
25 | Cc1cc(O)cc(C)c1/C=C/c1cncc(-c2nn[nH]n2)c1 | -4.42 | -1.96 | 1.12 | 3.32 | 7.47 | 9.2 | 4.59 | 5.51 | 4.38 | 2.36
26 | CCN1CCC(CC(=O)Nc2n[nH]c3nc(-c4cccs4)c(Br)cc23)CC1 | 3.88 | 6.48 | 2.06 | 8.88 | -5.62 | -3.11 | -4.72 | -6.9 | -1.1 | 68.7
27 | COc1cc(C=NNc2ncnc3c2cnn3-c2ccccc2)ccc1O | 3.83 | 28.3 | 10.8 | 39.6 | 2.12 | 6.67 | 2.39 | 2.08 | 1.28 | 78.1
28 | O=C1Nc2ccc(C(=O)c3ccco3)cc2C1=Cc1cc(Cl)c(O)c(Cl)c1 | 14 | 54.1 | 4.69 | 32.9 | 2.31 | 6.22 | 2.44 | 4.55 | 1.44 | 75.8
29 | O=C1NC(=O)C(N2CCc3ccccc32)=C1c1ccc(Cl)cc1 | 0.01 | 1.33 | -0.41 | 2.92 | 3.51 | 5.32 | 3.12 | 5.91 | 5.26 | –
